From PubChem
Only some compounds are listed: those with a hit (about 3.6% of all), similar ones and a draw of the others.
TROY signal inh: inhibitors of TROY-dependent NF-kB signaling; Q293 LMP1-TROYcd NF-kB luciferase reporter, 4 h; inhibition, % at 10 µM; 0.98% of 360,000 active; AID 1347056;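 active = compounds whose plate-normalised and pattern-corrected inhibition of the luciferase reporter signal at the single screening dose is 50% or more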
HSF-1 act: increases HSF-1 driven luciferase reporter signal. activation, % at 9 µM. NIH3T3-HGL HSF-1 luciferase reporter, MG132, 8 h; 100% = twice DMSO control signal. 1.7% of 300,000 active;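 active = mean replicate activation of at least 50% with a set share of replicates each reaching 50%; inconclusive = only one of those two conditions met; inactive = mean below 50% and too few replicates reaching it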;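 also: 0% = median of the neutral control wells and 100% = twice that signal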
LMP1 NFkB inh: inhibitors of Epstein-Barr LMP1-induced NF-kappaB reporter; 0.69% of 350,000 active; LMP1-induced NF-kappaB luciferase reporter cells, luminescence; inhibition, % at 12.5 µM; in the data active = inhibition above about 41%; inconclusive = no clear call, values can overlap the other calls;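 also: 0% = neutral control wells and 100% = reference inhibitor control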
TWEAK-Fn14 inh: inhibitors of TWEAK-Fn14 interaction signaling; 2% of 360,000 active; AID 1159606; TWEAK-stimulated Fn14 reporter cells, luciferase luminescence, 8 h; inhibition, % at 10 µM; in the data active = inhibition above about 50%
HSF1 inh: HSF1 inhibition. NIH3T3-HGL HSE-luciferase, MG132-induced, luminescence 8 h; active compounds read low. activity change, negative = inhibition, % at 7.5 µM (by protocol). 0.77% of 300,000 active. AID 2098;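 active = more than half of replicate wells show activity change below -50%, luminescence cut by over half; inconclusive = some wells, but at most half, below -50%; inactive = no replicate well below -50%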;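 also: luciferase reports HSF-1 transcriptional activity via heat shock element; 0% = median of DMSO wells and -100% = zero luminescence signal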
LGR2 inh: Drosophila LGR2 receptor signaling inhibition. HEK293 LGR2, CRE-luciferase, bursicon-stimulated, 4 h. inhibition, % at 9.99 µM. 0.35% of 380,000 active. AID 720647;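 active = drop in luminescence signal, shown as inhibition above about 50% in the replicate tests, limit read from the data, passing the limit was not always enough; inconclusive = probably only some replicates passing the limit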;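 also: agonist challenge used bursicon conditioned medium at about half maximal strength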
* marks the source's active call; other numbers are inactive results; ? = inconclusive; . = not tested or not shown.

SMILES	TROY signal inh	HSF-1 act	LMP1 NFkB inh	TWEAK-Fn14 inh	HSF1 inh	LGR2 inh
COc1ccc(C(=O)c2coc(-c3ccccc3C(=O)O)c2C(=O)O)cc1	-16	-12	-6	-6	-5	-15
O=C(Nc1cccc(F)c1)N1CC(=O)N2[C@H](CO)[C@@H](c3ccc(-c4ccccc4)cc3)[C@@H]2C1	.	.	.	.	.	9
CCCC#Cc1cnc2c(c1)C(=O)N([C@@H](C)CO)C[C@@H](C)[C@H](CN(C)C(=O)Cc1cccnc1)O2	.	.	.	.	.	6
c1ccc(-c2nc3ccccc3[nH]2)cc1	-57	-66	-24	8	-61*	-40
O=c1oc(Nc2ccc(F)cc2)nc2ccccc12	6	23	-15	58*	12	24
COc1ccc(Oc2ccc3c(C(F)(F)F)cc(C(F)(F)F)nc3n2)cc1	14	4	5	8	-13	.
CCCC(=O)Nc1ccc2c(c1)C(=O)N(C)C[C@H](OC)[C@@H](C)CN(CC1CCOCC1)[C@@H](C)CO2	.	.	.	.	.	-2
N#CC1=C(N)Oc2cc(N)ccc2C1c1ccc(Cl)cc1 (stereo unspecified)	1	23	-6	2	5	-13
CCOc1ccc(NC(=S)N(Cc2ccc(Cl)cc2)Cc2ccco2)cc1	-8	176*	-3	-2	121	.
CCOc1ccc(NC(=O)CN2CCN(C(=O)C3CCCO3)CC2)cc1 (stereo unspecified)	-4	-3	0	93*	-6	8
O=C(C[C@@H]1C[C@@H]2c3cc(NC(=O)NC4CCCCC4)ccc3O[C@@H]2[C@H](CO)O1)NCC(F)(F)F	.	.	.	.	.	9
CCOc1cc(Br)c(C(=O)O)cc1OC	13	-8	5	-2	-9	.
C(=N/Nc1nccs1)/c1cccnc1	0	16	-10	-9	6	-41
O=C1C2CC=CCC2C(=O)N1c1ccc(NCCc2ccc(O)cc2)c([N+](=O)[O-])c1 (stereo unspecified)	1	32	0	57*	4	2
COc1ccc(NC(=O)CSc2nnc(Cn3cnc([N+](=O)[O-])n3)n2C)cc1	3	67*	4	3	34	22
O=C(COc1ccccc1C(=O)O)Nc1ccc(SC(F)F)cc1	-13	-88	-1	1	-86*	-12
C[C@H]1CN([C@@H](C)CO)C(=O)c2cccc(NC(=O)NC3CCCCC3)c2O[C@H]1CN(C)S(=O)(=O)c1ccc(F)cc1	.	.	.	.	.	11
COc1ccccc1-c1cn(CC[C@@H]2CC[C@@H](NC(=O)c3cnccn3)[C@H](CO)O2)nn1	.	.	.	.	.	-7
CCOc1ccccc1CNc1ncnc2ccc(-c3c(C)noc3C)cc12	62*	.	17	82*	.	3
O=C(NCC1COc2ccccc2O1)c1cc2ccccc2o1 (stereo unspecified)	.	1	-18	81*	4	.
CO[C@H]1CN(C)C(=O)c2cc(NC(=O)CC(F)(F)F)ccc2OC[C@@H](C)N(C(=O)C2CC2)C[C@@H]1C	.	.	.	.	.	10
CN(C)CCCNC(=O)C[C@H]1CC[C@H]2[C@@H](COC[C@@H](O)CN2CC2CC2)O1	.	.	.	.	.	-20
Cc1ccc(CN(C)C(=O)C2CCC(=O)N(CCc3ccccc3)C2)o1 (stereo unspecified)	-32	195*	-9	-14	114	-12
COc1ccc(NC(=O)Nc2cccc3c2O[C@@H](CN(C)S(C)(=O)=O)[C@@H](C)CN([C@@H](C)CO)C3=O)cc1	.	.	.	.	.	12
Cc1ccc(-n2nnc(-c3cccnc3Cl)n2)cc1	-22	70*	-45	31	44	-13
SMILES	TROY signal inh	HSF-1 act	LMP1 NFkB inh	TWEAK-Fn14 inh	HSF1 inh	LGR2 inh
Cc1ccc(NC(=O)Nc2ccc(Cl)c(Cl)c2)nc1	-38	53*	-46	-9	28	2
CC(=O)N1CCC2(CC1)C/C(=N\NC(=S)Nc1ccccc1F)c1cc(O)ccc1O2	20	-58	0	6	-52*	10
O=C(Cn1ncc(Cl)c(Cl)c1=O)N1CCN(S(=O)(=O)c2ccc3ccccc3c2)CC1	67*	76*	14	97*	61	8
CCc1c(C)c(C#N)c2nc3ccccc3n2c1-n1nc(C)cc1C	5	-2	4	-11	5	-4
CNC(=O)C[C@H]1CC[C@@H]2[C@@H](COc3ccc(NC(=O)c4cccs4)cc3C(=O)N2C)O1	.	.	.	.	.	-3
COc1ccc(S(=O)(=O)N[C@@H]2CC[C@H](CC(=O)NCCc3ccncc3)O[C@@H]2CO)cc1	.	.	.	.	.	-8
CCNC(=S)NNC(=O)Cn1c(=O)c2c(ncn2CCOC)n(Cc2ccccc2)c1=O	-1	4	-2	93*	-4	8
COc1n[nH]c(C(=O)Nc2nc3ccccc3s2)c1[N+](=O)[O-]	22	-69	-9	9	-65*	.
COc1cc(-c2cc(=O)c3ccc(O)cc3o2)cc(OC)c1OC	-6	.	.	-15	.	9
COCC#Cc1ccc2c(c1)O[C@@H](CN(C)S(=O)(=O)c1cccc(OC)c1)[C@@H](C)CN([C@@H](C)CO)S2(=O)=O	.	.	.	.	.	-8
COC(=O)c1sccc1NC(=O)Nc1cccc(F)c1	-40	77*	-1	-4	33	-13
O=S1(=O)NC(=NCC(c2ccco2)N2CCCCC2)c2ccccc21 (stereo unspecified)	18	85*	-1	6	38	9
O=C(O)c1ccccc1Nc1cccc(OCc2ccc3ccccc3n2)c1	24	.	82*	14	.	-39
CC1(C)CC[C@]2(C(=O)O)CC[C@]3(C)C(=CCC4[C@]56CC[C@@](O)(OC5)C(C)(C)C6CC[C@]43C)C2C1 (stereo partly specified)	65*	.	.	23	.	.
Cc1nnc(NC(=O)c2cccc(F)c2)s1	-23	10	-7	-40	2	.
CC(C)c1ccc(NC(=O)CCNS(=O)(=O)c2cccc3nsnc23)cc1	5	-12	2	0	-9	12
CC(=O)/C=C1/C(=O)Nc2ccccc21	-13	187*	7	9	165	-22
CCOc1c(Br)cc(CNc2ccc3c(c2)OCCO3)cc1OC	59*	-47	19	85*	-46	.
CC1CCCC(C)N1c1nnc(NC(=O)c2cc(-c3ccc(Br)cc3)on2)s1 (stereo unspecified)	44	-1	-1	15	-2	.
Cc1cc(C(=O)Nc2cccc3c2O[C@@H](CN(C)S(=O)(=O)c2ccc(Cl)cc2)[C@@H](C)CN([C@@H](C)CO)C3=O)n(C)n1	.	.	.	.	.	-23
O=C(Oc1cc2oc(=O)cc(-c3ccccc3)c2cc1Cl)C1CCCCC1	44	-28	8	21	-7	.
